Results published in ChEMBL document CHEMBL3988442, “University of Dundee, Small-Polar-MMV Screening Library” (2021).
About 13,000 (27%) of roughly 48,000 compounds showed an effect of 50% or more. The list shows a part of the results.

test system: Wolbachia pipientis; assay: Anti-Wolbachia Cell-Based Screen; type: functional; set-up: scale not given: in the data most compounds retested in dose-response had high values; settings: 5 µM

Row | Structure (SMILES) | Percent Effect
1 | O=C(NCCCC(=O)N1Cc2ccccc2C1)NCc1ccsc1 | 1.068%
2 | O=C(CS(=O)(=O)c1ccc(Cl)cc1)NC1CCCc2ccccc21 (stereo unspecified) | 1.396%
3 | COc1ccc2c(c1)CCN(CCC(=O)NC1CCCCC1)CC2 | -10.31%
4 | Cn1c(NCCC(=O)N2CCCC2)c(C#N)c(=O)n(C)c1=O | 17.52%
5 | Cc1nn(CC(=O)Nc2ccc(F)cc2)c(N)c1C#N | -10.06%
6 | COC1CN(C(=O)OCC(C)C)CCC(=O)N(C)c2ccccc21 (stereo unspecified) | 62.93%
7 | CN(C)Cc1nnc2n1CCCN(C(=O)c1c[nH]cn1)C2 | -1.146%
8 | Cc1cnn(CCNCc2nccn2Cc2ccccc2)c1 | 6.467%
9 | Cc1nn(C)c(N2CCOCC2)c1CNC(C)c1ccco1 (stereo unspecified) | -14.65%
10 | Cc1nn(C)c(Cl)c1C(=O)NCc1cccnc1N1CCOCC1 | 97.98%
11 | CCN(CCC(=O)NC1CC1)Cc1ccc(Cl)s1 | -9.828%
12 | COc1ncccc1NC(=O)NC1CCCN(c2ncccn2)C1 (stereo unspecified) | 123%
13 | CCCn1nnnc1CSc1nccn1C | 1.571%
14 | Cc1nnc(CCNC(=O)Nc2ccc(S(C)(=O)=O)cc2)[nH]1 | -1.089%
15 | Cc1nc(C)n(CC2CCCN(Cc3ncc(C(C)(C)C)o3)C2)n1 (stereo unspecified) | 87.18%
16 | CC(=O)N1CCCN(C(=O)c2cnc3n[nH]c(C)c3c2)CC1 | 0.885%
17 | N#Cc1ccccc1N1CCN(CCC(=O)N2CCOCC2)CC1 | 8.66%
18 | O=C1CCC(C(=O)N(Cc2ccsc2)CC2CCCO2)=NN1 (stereo unspecified) | 39.45%
19 | O=C(NC1CCCC1)N1C[C@H]2CN(c3ccccn3)C[C@@]2(C(=O)O)C1 | -9.055%
20 | c1cnc(NCc2noc3c2CN(c2cnccn2)CC3)nc1 | 99.25%
21 | O=C(COC1CCCC1)N1CCCN(c2ncccn2)CC1 | -14.8%
22 | Cc1cnc(N2CCc3ncnc(N4CCN(C)CC4)c3CC2)nc1.O=C(O)C(F)(F)F | -5.23%
23 | NC(=O)C1(c2cnccn2)CCCN1Cc1ccc(F)c(F)c1 (stereo unspecified) | 80.27%
24 | CC1=Nc2c(c(=O)[nH]n2C2CCCCC2)C(c2ccc(C(=O)O)cc2)S1 (stereo unspecified) | 110.1%
25 | CC(=O)c1c(C)nn(CC(=O)Nc2ccc(F)cc2)c1C | 6.274%
26 | CN(C)C(=O)[C@@H]1CCO[C@@H]2CCN(CCOCc3ccccc3)C[C@H]21.O=C(O)C(F)(F)F | 110%

Row | Structure (SMILES) | Percent Effect
27 | Cc1ccc(C(=O)NCCn2nc(-n3cncn3)ccc2=O)c(C)c1 | 115.4%
28 | COCCN1CCC2(CCN(Cc3nccs3)CC2)C1=O | -0.9039%
29 | CS(=O)(=O)CCC(=O)N1CCC(c2ccc(F)c(F)c2)CC1 | -5.239%
30 | COc1ccc(CN(C)c2ncc(S(N)(=O)=O)s2)c(OC)c1 | -0.4358%
31 | COc1ccc(CN2CCN(CC3CC3)[C@@H]3CS(=O)(=O)C[C@@H]32)cc1C | 20.23%
32 | CCCc1noc(CN2CCCC2c2c(C)nn(C)c2OC)n1 (stereo unspecified) | -3.307%
33 | Cn1c(NC(=O)CNC(=O)C2CC2)nc2cc(Cl)ccc21 | -0.3531%
34 | O=C(NCCNc1ccc(C(F)(F)F)cn1)c1cc(Cl)ccc1F | 114.8%
35 | COc1cc2c(cc1CNCc1ccnc(-n3cccn3)c1)OC(C)C2.Cl (stereo unspecified) | -0.5391%
36 | Cl.Cn1cnc2c(-c3ccccc3)nc(C3CCNCC3)cc21 | -35.46%
37 | Cc1ccc(-c2noc(CN3CCOC(Cn4cncn4)C3)n2)cc1 (stereo unspecified) | -2.106%
38 | Cc1nnc2n1CCN(C(=O)c1cc(Cl)c[nH]1)C2 | -1.056%
39 | Cc1cc(C)cc(CCC(=O)N2CCN(c3cc(C)nc(N)n3)CC2)c1 | -5.077%
40 | O=C(CCC(=O)N1CCC(c2noc3cc(F)ccc23)CC1)NC1CC1 | 145.4%
41 | Cc1ncncc1C(=O)Nc1cnn(CC(=O)NC2CCCC2)c1 | 0.1635%
42 | Cc1cnn(CC2CCCN2CC(=O)N(C)Cc2ccc(C)o2)c1 (stereo unspecified) | 15.94%
43 | COc1ncc(C(=O)N2CCCC3(C=Cc4ccccc4O3)CC2)cn1 (stereo unspecified) | 1.868%
44 | CN(Cc1nc2ccccc2s1)C1CCCN(c2cccnn2)C1 (stereo unspecified) | 143.8%
45 | CCOc1ccc(-c2ccnc(C)n2)cc1C(=O)O | -6.535%
46 | COCC1CN(Cc2ccc(OC)cc2)S(=O)(=O)c2cnccc2O1 (stereo unspecified) | 99.8%
47 | CCN(c1ccc(C(=O)N2CCC(C(N)=O)CC2)cc1)S(=O)(=O)CC | 125.1%
48 | O=C(c1cc(COc2ccc3c(c2)OCO3)[nH]n1)N1CCCO1 | -2.662%
49 | N#Cc1cccc(C(=O)N2CCc3c(COCC4CC4)cncc3C2)c1.O=C(O)C(F)(F)F | -0.2698%
50 | Cc1cccc(N2CCN(C(=O)CN3CCN(CCO)CC3)CC2)c1 | -11.5%
51 | COC(=O)[C@@H]1Cc2ncn(C)c2CN1S(=O)(=O)c1ccc(Cl)cc1 | -5.674%
